In the library only some 31% were active in any assay of this set; here they are far more common.
CYP2C9 activ: increases human cytochrome P450 2C9 activity; activation factor at 5 µM; 96,000 tested, 1.4% active; P11712; recombinant CYP2C9, luciferin-H conversion, luminescence; active compounds read high; factor 1 = untreated enzyme, 0 = blocked;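 active means activation factor of 2 or more for CYP2C9 at a 5 µM dose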;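 further: 0 = sulfaphenazole-blocked wells and 1 = vehicle-only wells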
CYP2C9 inh: inhibitors of human CYP2C9; P11712; 96,000 tested, 20% active; CYP2C9 Supersomes, luciferin-H conversion, luminescence; inhibition, % at 5 µM;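 active means blocking of liver enzyme CYP2C9 beyond about 50% at 5 µM, limit read from the data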
CYP2C19 inhib: blocks human cytochrome P450 2C19. P33261. inhibition, % at 5 µM. AID 778. CYP2C19 Supersomes, luciferin-H EGE luminescence, 30 min. 96,000 tested, 21% active;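 active means CYP2C19 inhibition above a set limit at 5 µM in the primary screen, cut at about 50% in these data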;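 further: plate controls were negative control wells for no effect and 2.5 mM tranylcypromine positive control for full effect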
Target sequence (P33261 whole entry, looked up): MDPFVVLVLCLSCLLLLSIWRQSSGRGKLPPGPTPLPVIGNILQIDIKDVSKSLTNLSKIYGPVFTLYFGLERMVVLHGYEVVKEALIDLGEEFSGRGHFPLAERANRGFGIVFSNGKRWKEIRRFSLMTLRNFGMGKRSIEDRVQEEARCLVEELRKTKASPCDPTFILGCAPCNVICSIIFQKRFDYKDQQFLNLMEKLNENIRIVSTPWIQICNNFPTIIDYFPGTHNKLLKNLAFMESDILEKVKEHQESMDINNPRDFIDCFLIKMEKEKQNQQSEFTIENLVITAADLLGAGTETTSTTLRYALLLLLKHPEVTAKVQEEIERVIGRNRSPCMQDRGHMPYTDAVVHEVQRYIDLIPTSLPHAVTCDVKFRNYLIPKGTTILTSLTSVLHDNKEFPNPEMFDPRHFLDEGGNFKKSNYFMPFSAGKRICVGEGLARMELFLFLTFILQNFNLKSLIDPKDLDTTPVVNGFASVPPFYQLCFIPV
CYP2C19 act: increases human CYP2C19 enzyme activity; P33261; recombinant CYP2C19, luciferin-H EGE luminescence; active compounds read high; 0 = fully inhibited enzyme, 1 = untreated enzyme; activation factor at 5 µM; 96,000 tested, under 10 active; AID 1025;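 active means activation factor of at least 2 at 5 µM in the primary screen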;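 further: 0 = wells with 2.5 mM tranylcypromine and 1 = vehicle-only wells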
* = called active by the depositor.

For Cc1ccccc1-n1nc2c(c1NC(=O)COc1ccc(Cl)cc1)CS(=O)C2 (configuration not stated) the results were CYP2C9 activ 0.8, CYP2C9 inh 22, CYP2C19 inhib 100* and CYP2C19 act 0.
Screening COc1ccc2nc(-c3ccccc3)[nH]c2c1 returned CYP2C9 activ 0.6, CYP2C9 inh 39, CYP2C19 inhib 74* and CYP2C19 act 0.3.
COc1ccc(N2CCN(C(=O)c3ccc(OCC4CCCO4)cc3)CC2)cc1 (configuration not stated) was read as CYP2C9 activ 0.9, CYP2C9 inh 6, CYP2C19 inhib -22 and CYP2C19 act 1.2.
Screening N#Cc1cn(-c2ccccc2)nc1-c1ccco1 returned CYP2C9 activ 0.7, CYP2C9 inh 32, CYP2C19 inhib 14 and CYP2C19 act 0.9.
For CCOC(=O)C1CCCn2c1nc1sc3c(c1c2=O)CCCC3 (configuration not stated) the results were CYP2C9 activ 0.2, CYP2C9 inh 77*, CYP2C19 inhib 66* and CYP2C19 act 0.3.
`CCC1SC2=NC(C)=C(C(=O)OC)C(c3ccc(C)cc3)N2C1=O` (configuration not stated) gave CYP2C9 activ 0.2, CYP2C9 inh 80*, CYP2C19 inhib 99* and CYP2C19 act 0.
For O=C(Cc1n[nH]c(=O)c2ccccc12)OCC(=O)c1ccc2c(c1)OCCO2 the results were CYP2C9 activ 0.3, CYP2C9 inh 66*, CYP2C19 inhib 3 and CYP2C19 act 1.
Cc1nnc(SCC(=O)N2CC(=O)Nc3ccccc32)n1C was read as CYP2C9 activ 1, CYP2C9 inh 1, CYP2C19 inhib 4 and CYP2C19 act 1.
`COc1ccc(NC(=O)c2ccccc2Cl)cc1NC(=O)CN1CCOCC1` gave CYP2C9 activ 0.9, CYP2C9 inh 10, CYP2C19 inhib 17 and CYP2C19 act 0.8.
CCOC(=O)N1CCN(C(=O)COc2ccc(S(=O)(=O)Nc3ccc(OCC)cc3)cc2)CC1 was read as CYP2C9 activ 0.5, CYP2C9 inh 51*, CYP2C19 inhib 22 and CYP2C19 act 0.8.
For O=[N+]([O-])c1cc([N+](=O)[O-])c(N2CCCCCC2)cc1NCCO the results were CYP2C9 activ 0.3, CYP2C9 inh 70*, CYP2C19 inhib 45 and CYP2C19 act 0.5.
Screening CN=C(Nc1ccccc1)SC1CC(=O)N(c2ccc(C(=O)OC)cc2)C1=O (configuration not stated) returned CYP2C9 activ 0.3, CYP2C9 inh 68*, CYP2C19 inhib 38 and CYP2C19 act 0.6.
For CCOc1ccc(CC(=O)Nc2c(C(=O)Nc3ccccc3)oc3ccccc23)cc1OCC the results were CYP2C9 activ 0.6, CYP2C9 inh 40, CYP2C19 inhib 48 and CYP2C19 act 0.5.
CC(Oc1ccc(NC(=O)c2ccco2)cc1)C(=O)N1c2ccccc2CC1C (configuration not stated) was read as CYP2C9 activ 0.5, CYP2C9 inh 51*, CYP2C19 inhib 33 and CYP2C19 act 0.7.
Screening COCCCNC(=O)c1cn(C)c(=O)c2cc(OC)c(OC)cc12 returned CYP2C9 activ 1, CYP2C9 inh -1, CYP2C19 inhib -10 and CYP2C19 act 1.1.
`COc1ccc2c(c1OC)C(=O)N1c3ccccc3C(=O)N(c3ccc(F)cc3)C21` (configuration not stated) gave CYP2C9 activ 1, CYP2C9 inh 0, CYP2C19 inhib 0 and CYP2C19 act 1.
For Clc1ccc(CSc2nncn2-c2ccccn2)cc1 the results were CYP2C9 activ 0.9, CYP2C9 inh 7, CYP2C19 inhib 68* and CYP2C19 act 0.3.
COc1ccc(-c2noc(CCC(=O)N3CCC(C)CC3)n2)cc1 was read as CYP2C9 activ 0.7, CYP2C9 inh 28, CYP2C19 inhib 10 and CYP2C19 act 0.9.
CCC1(CC)C(=O)C(C)(C)C(=O)OC1c1ccccn1 (configuration not stated) was read as CYP2C9 activ 0.4, CYP2C9 inh 60*, CYP2C19 inhib 33 and CYP2C19 act 0.7.
For COc1ccc(C(C)C)cc1S(=O)(=O)NCc1ccccn1 the results were CYP2C9 activ 0.5, CYP2C9 inh 52*, CYP2C19 inhib 65* and CYP2C19 act 0.3.
`Cc1ccc(C2/C(=C(/O)c3ccc(Br)cc3)C(=O)C(=O)N2Cc2ccco2)o1` (configuration not stated) gave CYP2C9 activ 0.3, CYP2C9 inh 72*, CYP2C19 inhib -13 and CYP2C19 act 1.1.
`Cc1cc2nnc(SCC(=O)NCc3cccs3)n2c(N)n1` gave CYP2C9 activ 1.1, CYP2C9 inh -8, CYP2C19 inhib -25 and CYP2C19 act 1.3.
For CCN(CC)S(=O)(=O)c1ccc(N2CCOCC2)c(NC(=O)C(=O)c2c(-c3ccccc3)cc3ccccn23)c1 the results were CYP2C9 activ 0.1, CYP2C9 inh 86*, CYP2C19 inhib 29 and CYP2C19 act 0.7.
`O=c1c2c3c(sc2nc2sc(CN4CCOCC4)cn12)CCCC3` gave CYP2C9 activ 0.8, CYP2C9 inh 20, CYP2C19 inhib 3 and CYP2C19 act 1.
`COC(=O)c1ccc(CSc2nc(-c3ccco3)cc(C(F)(F)F)n2)o1` gave CYP2C9 activ 0.3, CYP2C9 inh 75*, CYP2C19 inhib 34 and CYP2C19 act 0.7.
`COc1cccc(C(=O)Nc2ccc(-c3nnc(-c4ccco4)o3)cc2)c1` gave CYP2C9 activ 0.6, CYP2C9 inh 43, CYP2C19 inhib 65* and CYP2C19 act 0.3.
O=C(NC1(C(F)(F)F)NC(=O)N(C2CCCCC2)C1=O)c1cccs1 (configuration not stated) was read as CYP2C9 activ 0.6, CYP2C9 inh 43, CYP2C19 inhib 47 and CYP2C19 act 0.5.
`Brc1ccc(-n2cccc2/C=N/n2cnnc2)cc1` gave CYP2C9 activ 0.5, CYP2C9 inh 53*, CYP2C19 inhib 74* and CYP2C19 act 0.3.
Screening CCC(C)NS(=O)(=O)c1cccs1 (configuration not stated) returned CYP2C9 activ 0.9, CYP2C9 inh 12, CYP2C19 inhib 50 and CYP2C19 act 0.5.
Cc1cc(C)n2nc(SCc3nnc(SCCCCl)o3)nc2n1 was read as CYP2C9 activ 0.9, CYP2C9 inh 10, CYP2C19 inhib 10 and CYP2C19 act 0.9.
O=C(C1CCC(=O)N1Cc1ccccc1Cl)N1CCN(c2cccc(Cl)c2)CC1 (configuration not stated) was read as CYP2C9 activ 0.8, CYP2C9 inh 21, CYP2C19 inhib 14 and CYP2C19 act 0.9.
`O=C(c1cnn2ccccc12)N(Cc1ccco1)C1CCCC1` gave CYP2C9 activ 0.5, CYP2C9 inh 47, CYP2C19 inhib 60* and CYP2C19 act 0.4.
Screening CC(C)N(O)C(=O)NC(C)(C)C returned CYP2C9 activ 0.9, CYP2C9 inh 8, CYP2C19 inhib -3 and CYP2C19 act 1.
For C/C(N)=C(/C#N)C(=O)COC(=O)CCC1CCCC1 the results were CYP2C9 activ 0.8, CYP2C9 inh 16, CYP2C19 inhib 49 and CYP2C19 act 0.5.
Screening CC1=C(C(=O)Nc2ccc(C)cc2)C(c2ccc(C)o2)C2=C(CC(C)(C)CC2=O)N1 (configuration not stated) returned CYP2C9 activ 1, CYP2C9 inh 1, CYP2C19 inhib -4 and CYP2C19 act 1.
CCCCC(CC)CNC(=O)c1ccc2c(c1)OCO2 (configuration not stated) was read as CYP2C9 activ 0.5, CYP2C9 inh 48, CYP2C19 inhib 27 and CYP2C19 act 0.7.
`CCCCOc1ccc(-c2ncc(Cl)cn2)cc1` gave CYP2C9 activ 0.7, CYP2C9 inh 29, CYP2C19 inhib 7 and CYP2C19 act 0.9.
